# An excerpt weighted towards active compounds, which were near 17% of everything screened.
# TDP1 cell noCPT: qHTS for Inhibitors of human tyrosyl-DNA phosphodiesterase 1 (TDP1): qHTS in cells in absence of CPT; DT40 Tdp1-/- hTDP1 cells, no CPT, ATP luminescence, 48 h; AID 686978, 2013; 420,000 compounds, 15% hits; Potency, µM (series often up to 46.2 µM), inactives show at the highest dose activity change, negative = growth inhibition, most hits filed as inhibitors; also: % is scaled to controls: 0 for no effect and ±100 for the full control effect; nearly all actives have a fitted effect of over 55% in size
#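 Camptothecin absent (DMSO only). Human TDP1-complemented DT40 knockout cells, 400 cells/well, 37 °C for minimum 48 hr; ATP measured via CellTiter-Glo, 30 min dark incubation, luminescence.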
# TDP1 cell CPT: qHTS for Inhibitors of human tyrosyl-DNA phosphodiesterase 1 (TDP1): qHTS in cells in presence of CPT; 420,000 compounds, 12% hits; chicken DT40 Tdp1-/-;hTDP1 cells + 20 nM CPT, ATP luminescence, 48 h; AID 686979, 2013; Potency, µM (highest dose often 46.2 µM), inactives show at the highest dose activity change, negative = growth inhibition, hits mostly inhibitors; also: % is scaled to controls: 0 for no effect and ±100 for the full control effect; nearly all actives have a fitted effect of over 55% in size
#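 Chicken DT40 Tdp1-/- cells complemented with human TDP1, 400 cells/well, exposed to compounds plus 20 nM camptothecin for at least 48 h at 37 C; viability read as ATP content by CellTiter-Glo luminescence.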
# HT1080 IDH1KD tx: qHTS for induction of synthetic lethality in tumor cells producing 2HG: qHTS for the HT-1080-IDH1KD cell line; HT-1080 IDH1 knockdown viability, ATP luminescence, 48 h; Potency, µM (highest dose often 46.1 µM), for the others: at the top dose activity, negative = toxicity, actives largely listed as cytotoxic; 360,000 compounds, 2% hits; AID 686971, 2013;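 also: 0% = DMSO wells and -100% = cell-free medium wells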
#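 After a 2 h attachment period, IDH1KD HT-1080 cells took pin-transferred compound for 48 h at 37 °C; ATP-based luminescence after 10 min room-temperature reagent incubation reported viability.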
# HepG2 tox: qHTS for Inhibitors of TGF-b: Cytotox Counterscreen | Potency, µM (highest dose often 46.1 µM), for the others: at the top dose activity change, negative = cytotoxicity, actives largely listed as cytotoxic | HepG2 CAGA-GFP viability, ATP luminescence, 18 h | 410,000 compounds, 0.76% hits | AID 588856, 2011
#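 CellTiter-Glo luminescence gave cytotoxicity after 18 hours at 37 degrees C. The cells were HepG2 CAGA-GFP in 1% FBS DMEM, stimulated with 500 pg/mL TGF-beta after compound addition. %Activity was normalised to no-cell wells (complete cell-killing) and DMSO (no toxicity), and curves were fitted and classified.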
# TGFb inhibitor: qHTS for Inhibitors of TGF-b; HepG2 CAGA-GFP TGF-b/SMAD3 reporter, GFP fluorescence, 18 h; TGF-beta stimulated, 500 pg/mL final; 410,000 compounds, 1.2% hits; Potency, µM (doses to about 46.1 µM), for inactives: at the highest dose activity, negative = inhibition, usual class: inhibitors; also: % is scaled to controls: 0 for no effect and ±100 for the full control effect; nearly all actives have a fitted effect of over 65% in size
#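 Cell-based qHTS in HEPG2 carrying a CAGA-GFP Smad reporter; compounds added before 500 pg/mL final TGF-beta, 18 h incubation at 37 degrees C, GFP fluorescence quantified per cell by imaging cytometry.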
# HT1080NT lethal: qHTS for induction of synthetic lethality in tumor cells producing 2HG: qHTS for the HT-1080-NT fibrosarcoma cell line; AID 686970, 2013; HT-1080-NT fibrosarcoma viability, CellTiter-Glo ATP luminescence, 48 h; Potency, µM (top dose mostly 46.1 µM), for the others: at the top dose activity, negative = less viability, usual class: cytotoxic; 360,000 compounds, 1.6% hits;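 also: NT is the 2HG producing partner of a matched IDH1 knockdown line; 0% = DMSO-treated cells and -100% = media-only wells without cells; nearly all actives have a fitted effect of over 55% in size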
#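 Viability of the 2HG-overproducing fibrosarcoma line after 48 hours of compound exposure at 37 degrees C was determined by luminescence with CellTiter-Glo, and concentration-effect curves were then fitted and categorized.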
# * marks the source's active call; other numbers are inactive results; ? = inconclusive; · = no result shown. Calls follow the shape of the dose curve; as a rule, active = well fitted curve in the direction sought with a large enough effect; inconclusive = small, poorly fitted or top-dose-only effect, or another doubt; inactive = no such curve, though single readings can be large; an effect the other way counts as inactive or inconclusive. Potency is read from the fitted curve at half-maximal effect.
SMILES,TDP1 cell noCPT,TDP1 cell CPT,HT1080 IDH1KD tx,HepG2 tox,TGFb inhibitor,HT1080NT lethal
Cc1ccc2sc(N(CCN(C)C)C(=O)c3ccc(S(=O)(=O)N4CC(C)OC(C)C4)cc3)nc2c1C (centres undefined),-23%,?,-29%,-2%,24%,-7%
O=c1[nH]c2cc3ccccc3cc2nc1-c1nnnn1Cc1ccccc1,23µM*,?,-3%,·,·,4%
COc1cc(/C=N/NC(=O)c2ccccc2O)ccc1OCC(=O)Nc1ccccc1,?,?,?,-48%,-25%,-25%
COCc1cc(C)nc2sc3c(c12)NC(c1ccc(O)cc1)N(c1ccc(C)cc1)C3=O (centres undefined),18µM*,18µM*,·,-15%,?,·
COc1ccc(-c2nnc3n(CCc4ccccc4)c(=O)c4ccccc4n23)c(OC)c1,13µM*,18µM*,17%,1%,22%,6%
COc1ccccc1NC(=O)c1c(NCc2ccc(OC)c(OC)c2OC)sc2c1CCC2,23µM*,?,·,-23%,3%,·
Cc1ccsc1C(=O)Nc1cc(Cl)ccc1-n1cncn1,-21%,?,1%,-6%,3%,0%
Cc1c(NC=C(C#N)C#N)c(=O)n(-c2ccccc2)n1C,-16%,3%,-10%,-2%,2%,-16%
Cn1cc(-c2nc3cnc(OCc4ccccc4)nc3n(CCC#N)c2=O)c2ccccc21,17%,10%,·,·,·,·
Fc1ccccc1/C=N/Nc1nc2ccccc2o1,-2%,?,22%,-3%,-1%,23%
O=c1c2ccccc2nc2n1-c1ccccc1CCC2,16µM*,?,3%,8%,1%,5%
CCOC(=O)c1ccccc1NC(=O)N1CCc2c(sc(C)c2CC)C1c1ccccc1 (centres undefined),16µM*,?,·,-36%,-21%,·
Cc1ccc(S(=O)(=O)c2cn(CC(=O)Nc3ccccc3)c3cc4c(cc3c2=O)OCO4)cc1,-9%,-1%,·,-11%,-14%,·
CN(Cc1ccccc1)C(=O)COC(=O)CCC(=O)c1ccc(Cl)cc1,4%,-22%,-3%,13%,-1%,1%
CCN(CC)c1nc(OCCNC(=O)Nc2ccccc2)nc(N(CC)CC)n1,?,?,18µM*,-59%,?,21µM*
Cc1ccccc1Cn1c2ccccc2c2cnn(CC(=O)NCCc3ccc(Cl)cc3)c(=O)c21,18µM*,?,·,-10%,1%,·
Cc1ccc2nc(-c3ccc(NC(=S)NC4CC(C)(C)NC(C)(C)C4)cc3)sc2c1,6.5µM*,3.7µM*,?,13µM*,?,23µM*
Nc1ccc(C(=O)Nc2ccc(Nc3ccncc3)cc2)cc1,29µM*,?,-4%,-47%,-21%,-3%
COc1cc(NC(=O)C2=CC(c3cccs3)=NS(=O)(=O)N2C)cc(OC)c1OC,?,?,0%,-4%,8%,6%
O=C(CCN1C(=O)/C(=C/c2ccccc2)SC1=S)N1CCCCCC1,21µM*,12µM*,-6%,-10%,-5%,-2%
Nc1nc(SCC(=O)N2CCCc3ccccc32)n(-c2ccccc2)n1,-19%,-1%,0%,-38%,1%,17%
COc1ccccc1Nc1ncnc2c1c(C)c(C)n2CCCN(C)C,?,18µM*,6%,-72%,?,3%
